NPR1 antag – antagonists of human natriuretic peptide receptor Npr1; P16066; AID 1347048; Potency, µM (doses to about 46.3 µM), for the others: at the highest dose activity change, negative = inhibition, usual class: inhibitors; HEK293 hNpr1 GloSensor cGMP, ANP-stimulated luminescence; actives 1.6% (n = 76,000); calls by dose curve; note: nearly all actives have a fitted effect of over 60% in size
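HEK293 cells stably expressing human Npr1 and cGMP GloSensor pGS-40F, loaded 2 h with 2% GloSensor reagent, given compound 30 min at room temperature. Luminescence read before and 20 min after 0.1 nM hNppA.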
GPT2 inhibitor – inhibitors of human GPT2 alanine aminotransferase; actives 0.25% (n = 100,000); Q8TD30; Recombinant GPT2, coupled pyruvate oxidase/HRP Amplex Red fluorescence; AID 1671188; Potency, µM (series often up to 57.7 µM), for the others: top-dose activity change, negative = inhibition, most hits filed as inhibitors; note: nearly all actives have a fitted effect of over 60% in size
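Fluorescence read-out: pyruvate from GPT2 turnover coupled to pyruvate oxidase, HRP and Amplex Red (0.2mM ThPP, 0.2U/mL PO and HRP, 50uM Amplex final). Substrates 250uM a-KG, 2mM L-alanine; enzyme 10ng/uL; 30 min RT.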
FLuc inh – inhibitors of firefly (Photinus pyralis) luciferase. Potency, µM (titrated, usually from 115 µM), most hits filed as inhibitors. AID 1347043. purified P. pyralis luciferase, luminescence, biochemical. P08659. actives 2.5% (n = 76,000); note: nearly all actives have a fitted effect of over 65% in size
Target sequence (P08659 whole entry, looked up): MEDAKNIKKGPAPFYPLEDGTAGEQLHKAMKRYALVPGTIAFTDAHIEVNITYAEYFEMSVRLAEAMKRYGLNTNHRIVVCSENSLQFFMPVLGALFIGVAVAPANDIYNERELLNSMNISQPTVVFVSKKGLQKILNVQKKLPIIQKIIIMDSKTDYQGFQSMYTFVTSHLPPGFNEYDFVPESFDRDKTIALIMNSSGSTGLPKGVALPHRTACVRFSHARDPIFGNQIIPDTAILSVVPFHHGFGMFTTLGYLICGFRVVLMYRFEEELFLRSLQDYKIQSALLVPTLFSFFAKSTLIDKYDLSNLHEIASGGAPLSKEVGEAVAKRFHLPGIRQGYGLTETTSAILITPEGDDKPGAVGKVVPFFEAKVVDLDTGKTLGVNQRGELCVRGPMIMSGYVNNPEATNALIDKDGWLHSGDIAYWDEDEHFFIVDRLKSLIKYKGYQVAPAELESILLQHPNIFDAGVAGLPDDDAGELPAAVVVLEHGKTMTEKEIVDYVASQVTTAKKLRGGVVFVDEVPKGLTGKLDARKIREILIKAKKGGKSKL
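Luminescence read by CCD imager after adding enzyme (10nM final) to wells holding compound, titrated in qHTS. Substrates 10uM each D-luciferin and ATP; buffer 50mM Tris acetate pH 7.5, 10mM Mg acetate, Tween-20, BSA.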
3T3 cytotox – kills NIH 3T3 cells; NIH 3T3 viability, CellTiter-Glo ATP luminescence, 48-72 h; AID 1345082; Potency, µM (titrated, usually from 96.7 µM), for the others: at the top dose activity change, negative = cytotoxicity, usual class: inhibitors; actives 4.3% (n = 94,000); note: nearly all actives have a fitted effect of over 55% in size
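Cytotoxicity is measured as loss of cellular ATP: NIH 3T3 cells (400/well) are exposed to compound for 48 or 72 hr at 37 °C, then CellTiter-Glo luminescence is imaged after 10 min at room temperature.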
HEK cytotox – kills HEK 293 cells | HEK 293 viability, ATP luminescence (CellTiter-Glo), 48-72 h | Potency, µM (doses to about 115 µM), without a hit: top-dose activity change, negative = cytotoxicity, usual class: inhibitors | actives 6.6% (n = 94,000) | AID 1345083; note: nearly all actives have a fitted effect of over 60% in size
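HEK 293 cells seeded at 250 cells/well were exposed to compound for 48 or 72 hr at 37 degree Celsius. Viability taken as ATP content by CellTiter-Glo luminescence.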
Starred values were filed as active, the others as inactive; i = inactive; ? = inconclusive; / = no result shown; [ ] = another dose, or the depositor's remark. An excerpt weighted towards active compounds, which were near 10% of everything screened. Unless noted, calls come from the whole dose curve; as a rule, active = well fitted curve in the direction sought with a large enough effect; inconclusive = small, poorly fitted or top-dose-only effect, or another doubt; inactive = no such curve, though single readings can be large; an effect the other way counts as inactive or inconclusive. % is set by controls: 0 for no effect and ±100 for the full control effect; potency is the fitted concentration of half-maximal effect.

SMILES	NPR1 antag	GPT2 inhibitor	FLuc inh	3T3 cytotox	HEK cytotox
O=C(c1cc2cc(F)ccc2[nH]1)N1CCCC(CO)(Cc2cccc(Cl)c2)C1 (stereo not given)	-19.4%	?	?	?	79.4µM*
COc1ccc(-c2cnc(NC(=O)Cc3ccc(F)cc3)c3c2CCO3)cn1	-12.5%[70.6 µM]	i	i	?	?
Cc1c(-c2ccccc2F)[nH]c2ccc(CNC(=O)CN3CC(=O)NC3=O)cc12	-5.1%	i	15.8µM*	?	?
COc1ccc(-c2noc(-c3nc(-c4ccc5c(c4)OCO5)no3)n2)cc1	-0.3%	i	i	i	3.2%
Cc1nn(-c2ccccc2[N+](=O)[O-])c(C)c1[C@@H]1C=C[C@@H](NC(=O)Nc2cccc(C#N)c2)C1	?	i	?	?	39.8µM*
Cc1cc(Cn2cc3c4c(cccc42)[C@H](CC(C)C)N[C@H](C(=O)NC2CCC2)C3)no1	3.6%[70.6 µM]	2.6%[88.5 µM]	i	?	79.4µM*
COC(=O)[C@@H](Cc1cccnc1)NC(=O)[C@H]1CN(C(=O)Nc2ccccc2)CCN1C(=O)C1CCCCC1	3.2%	-7.9%	i	-6.7%	-0.8%
Cc1noc(C)c1CCCNC(=O)CCC[C@@H]1[C@H]2CCCN3CCC[C@@H](CN1C)[C@@H]23	-0.1%	i	i	i	0.5%
CCNC(=O)N1CCc2c(sc3ncnc(N(C)C)c23)C1	-23.3%	i	i	?	-10.6%
CC1(C(=O)Nc2ccccc2)COCc2cnc(Nc3ccccc3)nc21 (stereo not given)	-15.1%[70.6 µM]	-18.2%[88.5 µM]	i	?	79.4µM*
COc1ccc(-c2ccc3ncc(Nc4cccc(C(F)(F)F)c4)n3n2)cn1	-29.8%[70.6 µM]	?	i	?	44.7µM*
CCN1c2cc(C(=O)Nc3cccc(F)c3)ccc2C(=O)N2CCCC21 (stereo not given)	1.6%	0.4%	i	?	?
CC(C)OC(=O)N1CCC(COc2cnc3c(ccn3CC(N)=O)c2)CC1	4.3%[70.6 µM]	3.9%[88.5 µM]	?	?	?
CCC1Oc2ccc(NC(=O)Nc3cccc(OC)c3)cc2CN(Cc2ccc3c(c2)OCO3)C1=O (stereo not given)	0.7%	i	i	?	31.6µM*
COc1cc(OC)cc(C(=O)N2CCC(Cc3nc(-c4cnccn4)no3)CC2)c1	9.4%	4.5%	i	-20.7%	15.2%
CC(=O)Nc1ccc(CN2C(=O)OC3(CCN(Cc4ccc(C(C)C)cc4)CC3)C2(C)c2ccccc2)cc1 (stereo not given)	-2.3%	0.0%	i	35.5µM*	?
COc1ccc(Nc2ccnc(N3CCC(C(=O)NC4CCCC4)CC3)n2)cc1	/	i	/	35.5µM*	?
CC1(c2noc(-c3ccccn3)n2)CCN(C(=O)C2CCN(C(=O)c3ccc(=O)[nH]c3)CC2)CC1	15.1%	i	i	?	-19.8%
COc1ccc2[nH]c(C[C@@H]3C[C@@H](C(C)C)[C@H](CNC(=O)c4cccnc4)C=C3C)nc2n1	-23.4%[70.6 µM]	2.5%[88.5 µM]	i	?	56.2µM*
Cc1ccc(-n2cc(CN(C)C(C)C(=O)N(C)C)c(-c3cccc(C)c3)n2)cc1 (stereo not given)	6.8%	4.9%	i	?	?
C[S+](=O)([O-])N1CCC(c2nnc3n2C(C(=O)NCCCc2ccccc2)CC3)CC1 (stereo not given)	/	1.1%	/	-11.7%	-24.8%
COc1cccc(CCC(=O)N2CCC(c3nc(C4CCOCC4)no3)C2)c1 (stereo not given)	-1.4%	i	i	-26.0%	?
CCc1[nH]nc(C(=O)N2C[C@@H](CN3CCCCCC3)[C@@H](CO)C2)c1C	13.1%	2.8%	i	3.6%	-5.3%
Clc1ccc(CCNc2ncncn2)c(Cl)c1	?	2.5%	i	?	39.8µM*
COc1ccc(Nc2ccnc(N3CCCC(C(=O)NCc4cccc(Cl)c4)C3)n2)cc1 (stereo not given)	/	i	/	?	?
CN1CCN(c2cc(=O)c3ccnc(-c4cccc(F)c4)c3o2)CC1	-1.1%[70.6 µM]	2.0%[88.5 µM]	i	35.5µM*	-13.5%[172 µM]
COc1nccnc1NC1CCN(C(=O)NCCc2ccccc2)CC1	1.6%	1.8%	i	i	-4.3%
Cc1ccc(-n2c(C3CCN(C(=O)c4ccc(F)c(F)c4)CC3)n[nH]c2=O)cc1	2.3%	i	i	10µM*	11.6%
